Among the test systems are SK-MEL-2 melanoma; EKVX NSCLC; SN12C renal; UO-31 renal; TK-10 renal; ACHN renal; CAKI-1 renal; A498 renal; CCRF-CEM leukemia; MOLT-4 leukemia.
Holding throughout (test): NCI-60 one-dose screen, 48 h (100 = growth as untreated, 0 = no growth, -100 = all killed)
Common to all, as to settings: 10 µM unless noted

The panel holds about 83,000 compounds, 20% with a hit somewhere; the sample as a whole holds those more often.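 Assay: single dose, 48 h. Readout: percent growth (0 = no net growth; negative = cell death). Active: <10.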 Values without a mark were called inactive. The source made the active and inactive calls.

Regarding `COc1cc(OC)cc(C(=O)Nc2cccc(-c3cn(-c4ccc(S(N)(=O)=O)cc4)nn3)c2)c1`, the growth in the assay on SK-MEL-2 melanoma is 92.6%; with EKVX NSCLC, 78.8%; in the assay with SN12C renal, 70%; in the assay on UO-31 renal, 96.3%; in the assay with TK-10 renal it was 94.8%; with ACHN renal, 88.5%. In addition, the growth is 60.8% in the assay with CAKI-1 renal, 116% in the assay on A498 renal and 105% in the assay with CCRF-CEM leukemia.
In the case of `Cc1cc(C)n(-c2ccc3nnc(-c4ccccc4)n3n2)n1`, the growth in the assay on SK-MEL-2 melanoma was 114%; in the assay with EKVX NSCLC, 88.5%; with SN12C renal it was 94.2%; in the assay on UO-31 renal it was -77.9% (active); in the assay on TK-10 renal, 95%; in the assay on ACHN renal, 104%. Moreover, the growth is 74.7% in the assay with CAKI-1 renal, 107% in the assay with A498 renal and 112% with CCRF-CEM leukemia.
For the compound `CN1CCN(Cc2ccc(C(=O)Nc3cccc(C#Cc4cccc5[nH]nc(N)c45)c3)cc2C(F)(F)F)CC1`, the growth was -88.9% (active) with SK-MEL-2 melanoma; -93.6% (active) with EKVX NSCLC; -94.7% (active) with SN12C renal; -98.2% (active) with UO-31 renal; -96% (active) in the assay with TK-10 renal; -98.3% (active) in the assay with ACHN renal. Moreover, the growth with CAKI-1 renal was -88.5% (active); in the assay on A498 renal it was -80.7% (active); with CCRF-CEM leukemia it was -20% (active).
For the compound `COc1ccc(C(=O)/C=C/c2cccnc2)cc1S(N)(=O)=O`, the growth was 104% in the assay with SK-MEL-2 melanoma; 63.3% with EKVX NSCLC; 37.7% in the assay with SN12C renal; 28% in the assay on UO-31 renal; 66.8% with TK-10 renal; 50.7% in the assay with ACHN renal. Moreover, the growth was 52.6% with CAKI-1 renal, 103% with A498 renal and 5.54% (active) in the assay with CCRF-CEM leukemia.
For `COc1cc(OC)cc(-c2cc3ccc(N(C)C)cc3c(=O)[nH]2)c1`, the growth in the assay with SK-MEL-2 melanoma was 33.6%; in the assay with EKVX NSCLC it was 47%; with SN12C renal, 36.7%; in the assay on UO-31 renal, 52.4%; in the assay on TK-10 renal, 79.1%; in the assay on ACHN renal, 31.2%. For the same compound, the growth in the assay with CAKI-1 renal was 34.2%; with A498 renal, 121%; in the assay with CCRF-CEM leukemia, 15.5%.
With `CN1CCN(c2ccc(C(=O)/C=C/c3cc(C(F)(F)F)cc(C(F)(F)F)c3)cc2)CC1`, the growth in the assay on SK-MEL-2 melanoma is -86.2% (active); in the assay on EKVX NSCLC it was -73.2% (active); in the assay with SN12C renal, -79.8% (active); in the assay with UO-31 renal, -92.5% (active); in the assay with TK-10 renal it was -88.7% (active); with ACHN renal it was -99.2% (active). Further, the values for the growth in the assay on CAKI-1 renal, in the assay with A498 renal and in the assay with CCRF-CEM leukemia were -73.7% (active), -70% (active) and 5.57% (active), respectively.
As for `COc1ccc(C(=O)/C=C/c2ccccc2Cl)cc1S(N)(=O)=O`, the growth in the assay with SK-MEL-2 melanoma was 108%; with EKVX NSCLC, 97.3%; in the assay with SN12C renal, 97.2%; with UO-31 renal it was 84.9%; in the assay with TK-10 renal it was 97.6%; with ACHN renal, 101%. The growth with CAKI-1 renal was 102%; in the assay with A498 renal it was 119%; in the assay with CCRF-CEM leukemia, 111%.
On to `COc1cccc(/C=C/C(=O)c2ccc(OC)c(S(N)(=O)=O)c2)c1`, for which the growth was 96.5% in the assay with SK-MEL-2 melanoma; 49.4% in the assay on EKVX NSCLC; 14.5% in the assay with SN12C renal; 2.53% (active) with UO-31 renal; 21.2% with TK-10 renal; -40.4% (active) in the assay with ACHN renal. Further, the growth in the assay with CAKI-1 renal is 26.5%; in the assay on A498 renal it was 115%; in the assay with CCRF-CEM leukemia, 2.26% (active).
For the compound `O=C(COc1ccc2c(c1)CCCC(=O)N2)NCc1ccccc1`, the growth in the assay on SK-MEL-2 melanoma was 87.1%; in the assay on EKVX NSCLC, 95.2%; with SN12C renal, 108%; in the assay on UO-31 renal, 84.7%; in the assay with TK-10 renal it was 110%; with ACHN renal, 103%. Besides, the growth with CAKI-1 renal was 92.7%; with A498 renal it was 94.6%; with CCRF-CEM leukemia, 78%; with MOLT-4 leukemia it was 80.6%.
With `COc1ccccc1/C=C/C(=O)c1ccc(OC)c(S(N)(=O)=O)c1`, the growth in the assay on SK-MEL-2 melanoma is 78.4%; with EKVX NSCLC it was 23.2%; in the assay with SN12C renal, 15.5%; in the assay with UO-31 renal it was 24.7%; with TK-10 renal it was 41.5%; with ACHN renal, 21.4%. Further, the growth in the assay with CAKI-1 renal is 20.9%; with A498 renal, 105%; in the assay with CCRF-CEM leukemia, 6.32% (active).
As to `CN1CCN(c2ccc3c(c2)nc(NNC(=O)c2cnccn2)c2cccn23)CC1`, the growth is -69% (active) with SK-MEL-2 melanoma; -46.8% (active) in the assay on EKVX NSCLC; 0.109% (active) in the assay with SN12C renal; -77.9% (active) with UO-31 renal; -74.5% (active) in the assay on TK-10 renal; -85.8% (active) with ACHN renal. Besides, the growth is -74% (active) with CAKI-1 renal and -84.7% (active) with A498 renal.
In the case of `COc1ccc(C(=O)/C=C/c2cccc3ccccc23)cc1S(N)(=O)=O`, the growth in the assay with SK-MEL-2 melanoma was 45.8%; in the assay on EKVX NSCLC, -6.08% (active); with SN12C renal, 6.92% (active); in the assay on UO-31 renal it was -68.9% (active); in the assay on TK-10 renal, 22.6%; with ACHN renal it was -27.1% (active). Moreover, the growth was 13.9% with CAKI-1 renal, 107% in the assay on A498 renal and 4.74% (active) in the assay on CCRF-CEM leukemia.
Regarding `COc1ccc(C(=O)/C=C/c2ccccc2Br)cc1S(N)(=O)=O`, the growth in the assay on SK-MEL-2 melanoma was 81.2%; in the assay on EKVX NSCLC it was -80.2% (active); in the assay with SN12C renal, -25.6% (active); in the assay with UO-31 renal it was -65.2% (active); in the assay on TK-10 renal, 3.43% (active); in the assay with ACHN renal, -97% (active). Besides, the growth in the assay on CAKI-1 renal is 11.8%; in the assay with A498 renal, 93.3%; in the assay on CCRF-CEM leukemia it was 6.96% (active).
In the case of `COc1ccc(NC(=O)Cn2c(/C=C/c3cccc([N+](=O)[O-])c3)nc3ccccc3c2=O)cc1`, the growth is 106% in the assay with SK-MEL-2 melanoma; 87.8% with EKVX NSCLC; 76.1% in the assay with SN12C renal; 22.9% in the assay with UO-31 renal; 72.7% with TK-10 renal; 20.3% in the assay with ACHN renal. The growth with CAKI-1 renal is 49.9%; in the assay on A498 renal, 92.8%; in the assay on CCRF-CEM leukemia it was 92.3%.
Turning to `COc1ccc(C(=O)/C=C/c2ccc(Cl)c(Cl)c2)cc1S(N)(=O)=O`, the growth is 66.9% in the assay on SK-MEL-2 melanoma; 24.1% in the assay with EKVX NSCLC; -2.78% (active) in the assay on SN12C renal; -80.5% (active) with UO-31 renal; 5.47% (active) with TK-10 renal; -69.7% (active) with ACHN renal. In addition, the growth in the assay with CAKI-1 renal was -7.4% (active); in the assay on A498 renal, 109%; in the assay on CCRF-CEM leukemia it was 12.4%.

The values above are taken from PubChem BioAssay (NCI).
